Consider 8 molecules from PubChem BioAssay (NCATS).

Experiment [1] in a line: Cytometric Cell-Based qHTS for Inhibitors of the mTORC1 Signaling Pathway in MEF (Tsc2-/-, p53-/-) Cells (AID 2660).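 Note: percent of cells above a phospho-rpS6 to PI ratio cutoff in each well; series mostly up to about 38 µM.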 Put shortly: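 Tsc2-/-, p53-/- MEFs (empty vector) exposed to compound 24 h at 37 C, fixed, stained with Alexa-488 anti-phospho-rpS6 Ser235/236 and propidium iodide. Acumen laser scanning; phospho-S6/PI ratio thresholded against 7.5 nM rapamycin, reported as % positive cells.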
On the technique in general: In qHTS, concentration-response curves come from the screen itself.

Experiment [2] in a line: High Content Imaging Cell-Based qHTS for Inhibitors of the mTORC1 Signaling Pathway in MEF (Tsc2-/-, p53-/-) Cells (AID 2666).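 Note: percent of cells scored positive for phospho-rpS6 Ser235/236 immunostaining by imaging.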 Put shortly:
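Phospho-rpS6 (Ser235/236) immunofluorescence, normalized and scored as % positive cells using rapamycin and DMSO controls, was read in empty-vector Tsc2-/-, p53-/- MEFs after 24 h compound exposure at 37 C; propidium iodide counted cells.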

Experiment [3] in a line: High Content Imaging Cell-Based qHTS for Inhibitors of the mTORC1 Signaling Pathway in MEF Cells (AID 2667).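 Note: Tsc2-/- p53-/- MEFs stably re-expressing wild-type Tsc2 exposed 24 h; series mostly up to about 38 µM.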 Put shortly:
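WT MEFs (Tsc2-/-, p53-/- re-expressing Tsc2), in DMEM + 10% FBS, were treated with compound for 24 h at 37 C. Cells were then fixed and stained for phospho-rpS6 Ser235/236 with propidium iodide as cell count. Values are % positive cells, with thresholds set against rapamycin-treated cells.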

Experiment [4] in a line: Cytometry Cell-Based qHTS for Inhibitors of the mTORC1 Signaling Pathway in MEF cells (AID 2668). Note: potency is the fitted concentration of half-maximal effect. Put shortly: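 Pathway inhibition in WT Tsc2-rescued Tsc2-/-, p53-/- MEFs is measured as the Alexa-488 phospho-rpS6 to propidium iodide intensity ratio after 24 hrs of compound at 37 degree Celsius. PI-stained cell number gives viability.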
The target of experiment [5] is Ubiquitin carboxyl-terminal hydrolase 2 (Homo sapiens) (UniProt O75604). Description: qHTS Validation Assay for Inhibitors of Ubiquitin-specific Protease USP2a Using CHOP2 as the Reporter (AID 463106). Put shortly:
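USP2 core (10 nM final) was preincubated with compound 30 min at RT in pH 8.0 Tris/CaCl2/beta-ME/CHAPS buffer. Ub-CHOP2 and reporter substrate (25 nM final each) were then added, with fluorescence (Ex 485/Em 531) read after 60 min. Data were normalized to NEM full inhibition and fitted to concentration-response curves.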

The target of experiment [6] is DNA polymerase III PolC-type (Bacillus subtilis (strain 168)) (UniProt P13267). Description: qHTS Validation Assay for the Inhibitors of DNA Replication in Gram-Positive Bacteria (AID 485295).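 Note: reconstituted holoenzyme with PolC plus beta clamp SSB and primase; PicoGreen fluorescence of double-stranded DNA made on primed circular M13 template; series mostly up to about 57 µM.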 Put shortly: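 Primed replication of single-stranded M13Gori by a four-protein B. subtilis holoenzyme is measured at room temperature. Double-stranded product is quantified by PicoGreen fluorescence after an EDTA stop; inhibition is scaled between DMSO and EDTA controls.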

In experiment [7] the target is Beta-2 adrenergic receptor (Homo sapiens) (UniProt P07550). Description: qHTS validation assay of beta-arrestin-biased ligands of beta2-adrenergic receptor (AID 485366). Put shortly:
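Tango cells expressing recombinant beta2-AR and beta-arrestin with tTA-driven luciferase, in DMEM with 1% FBS. Compounds were titrated up to 46 microM for 18 hr at 37 degrees C. Luminescence was read 15 min after substrate; curves were fitted and class-assigned.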

Experiment [8] addresses ATP-dependent 6-phosphofructokinase (Trypanosoma brucei brucei) (UniProt O15648). The experiment in a line: qHTS Validation Assay to Find Inhibitors of T. brucei phosphofructokinase (AID 485368). Put shortly:
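Activity was read as ADP production by luminescence (ADP-Glo) after 45 min at room temperature. The enzyme was 1.25nM PFK in 0.1M TEA pH 8.0 with 0.5 mM F6P, 0.1mM ATP and 5 mM MgCl2. Compounds were titrated up to 57 uM and % activity normalized to no-enzyme and full-enzyme controls.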

Experiment [9] has as its target Thioredoxin reductase 1, cytoplasmic (Rattus norvegicus) (UniProt O89049). The experiment in a line: qHTS Assay for Substrates of Mammalian Selenoprotein Thioredoxin Reductase 1 (TrxR1) (AID 488772).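 Note: NADPH fluorescence in the first read after selenite addition and not the 8 min delta; series mostly up to about 57 µM; a drop in NADPH fluorescence below the no-compound background marks a TrxR1 substrate.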 The essentials: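 Quantitative HTS in Tris-HCl buffer at pH 7.5 with EDTA and Tween-20, using rat TrxR1, 400 uM NADPH and 400 uM selenite (final). A fall in initial NADPH fluorescence relative to background marked substrate behaviour.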

Experiment [10] shares this target. Description: qHTS Assay for Inhibitors of Mammalian Selenoprotein Thioredoxin Reductase 1 (TrxR1) (AID 488773).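 Note: drop in NADPH fluorescence over an 8 min run after selenite addition; series mostly up to about 57 µM; nearly all actives have a fitted effect of over 40% in size.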 The following applies: Potency: inhibition. The essentials:
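Steps: enzyme (90 nM) plus NADPH (400 uM final), 5 min at ~22 deg C; compound added, 15 min; selenite (400 uM final) added; fluorescence followed for 8 min. Concentration-response curves derived from the normalized delta values.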

In experiment [11] the target is Flap endonuclease 1 (Homo sapiens) (UniProt P39748). The experiment in a line: qHTS Validation Assay for the Inhibitors of Human Flap endonuclease 1 (FEN1) (AID 488816). The essentials:
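Human FEN1 (10 nM) preincubated 15 min at room temperature with compounds, then flap DNA substrate added at 50 nM final. Fluorescence read at 0 and 15 min; concentration-response fitted with four-parameter Hill equation.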

In experiment [12] the target is M-phase phosphoprotein 8 (Homo sapiens) (UniProt Q99549). The experiment in a line: qHTS Validation Assay for Inhibitors for MPP8 Chromodomain Interactions with Methylated Histone Tails (AID 488949). Note: nearly all actives have a fitted effect of over 55% in size. Note: potency is the fitted concentration of half-maximal effect. Put shortly:
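Disruption of the preformed MPP8–trimethyl-H3K9 peptide complex (both 50 nM, 30 min, RT) is measured after 30 min compound exposure, using AlphaScreen proximity beads; aurintricarboxylic acid titration serves as plate control.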

Experiment [13] concerns the target Chromobox protein homolog 1 (Homo sapiens) (UniProt P83916). The experiment in a line: qHTS Validation Assay for Inhibitors of HP1-beta Chromodomain Interactions with Methylated Histone Tails (AID 488953). Note: nearly all actives have a fitted effect of over 50% in size. Note: potency is the fitted concentration of half-maximal effect. The essentials:
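50 nM HP1-beta + 50 nM biotin-H3(1-18)K9me3, PBS pH 7.4, 0.01% Tween-20, 30 min RT; compound added, 30 min RT; AlphaScreen beads 10 ug/mL final, 30 min dark; luminescence read.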

The target of experiment [14] is Tumor susceptibility gene 101 protein (Homo sapiens) (UniProt Q99816). Description: qHTS Validation Assay for Iinhibitors of HIV-1 Budding by Blocking the Interaction of PTAP/TSG101 (AID 485342; calls by dose curve). Put shortly: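 Fluorescence anisotropy measured PTAP-Tsg101 interaction. Final concentrations were 10 uM protein domain and 50 nM labeled peptide, equilibrated 20 min at room temperature.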

Experiment [15] is described as follows: qHTS Validation Assay to Find Inhibitors of Chronic Active B-Cell Receptor Signaling (AID 485345; active = well fitted curve in the direction sought with a large enough effect in the main read-out, with a control signal flat, not every such curve was filed as active). Put shortly: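 TMD8 ABC-DLBCL cells stably carrying doxycycline-inducible IkappaBalpha–green luciferase fusion plus unfused red luciferase; compounds 46 uM to 3 nM, 4 h at 37C with doxycycline. Corrected green/red luminescence ratio normalized to 10 uM MG-132 and basal cell wells; curves fitted.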

The nature of experiment [16]: Quantitative high throughput screen for delayed death inhibitors of the malarial parasite plastid, 96 hour incubation (AID 488745).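 Note: luciferase-expressing P. falciparum in erythrocytes at 2% hematocrit and 0.1% parasitemia; series mostly up to about 29 µM; nearly all actives have a fitted effect of over 70% in size.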 Put shortly: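 Infected erythrocytes were added to compound in Albumax-supplemented RPMI 1640 at 0.1% parasitemia and 2% hematocrit (final), incubated 96 h at 37 C under 5% CO2, then luciferase reagent was added and luminescence measured.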

Experiment [17] is described as follows: Quantitative high throughput screen for delayed death inhibitors of the malarial parasite plastid, 48 hour incubation (AID 488752). Note: nearly all actives have a fitted effect of over 65% in size. The essentials:
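Readout is firefly luciferase luminescence from a reporter integrated into the parasite genome, with lower signal taken as inhibited growth. Infected red cells (0.1% parasitemia, 2% hematocrit final) are cultured with compound for one 48 h cycle at 37 C.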

Molecules are shown by their SMILES. Records with an inconclusive call do not appear. A structure can be active in one record and inactive in another. Calls of active or inactive are those of the source. Unless noted, calls come from the whole dose curve; as a rule, active = well fitted curve in the direction sought with a large enough effect; inconclusive = small, poorly fitted or top-dose-only effect, or another doubt; inactive = no such curve, though single readings can be large; an effect the other way counts as inactive or inconclusive.

Sequence of ATP-dependent 6-phosphofructokinase (Trypanosoma brucei brucei) (O15648 whole entry, looked up): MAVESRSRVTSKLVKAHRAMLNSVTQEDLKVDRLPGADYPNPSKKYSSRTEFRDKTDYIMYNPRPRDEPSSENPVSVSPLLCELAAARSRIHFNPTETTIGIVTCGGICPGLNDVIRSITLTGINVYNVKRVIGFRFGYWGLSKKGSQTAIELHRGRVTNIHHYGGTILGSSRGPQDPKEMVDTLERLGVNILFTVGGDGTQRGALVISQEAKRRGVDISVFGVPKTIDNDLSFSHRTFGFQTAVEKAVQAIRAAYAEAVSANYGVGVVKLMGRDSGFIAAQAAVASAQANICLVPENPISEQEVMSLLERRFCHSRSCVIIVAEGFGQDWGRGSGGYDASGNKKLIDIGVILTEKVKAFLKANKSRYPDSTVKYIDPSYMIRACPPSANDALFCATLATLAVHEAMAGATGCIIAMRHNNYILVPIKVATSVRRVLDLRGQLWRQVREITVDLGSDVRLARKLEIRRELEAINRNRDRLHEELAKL
Sequence of Flap endonuclease 1 (Homo sapiens) (P39748 whole entry, looked up): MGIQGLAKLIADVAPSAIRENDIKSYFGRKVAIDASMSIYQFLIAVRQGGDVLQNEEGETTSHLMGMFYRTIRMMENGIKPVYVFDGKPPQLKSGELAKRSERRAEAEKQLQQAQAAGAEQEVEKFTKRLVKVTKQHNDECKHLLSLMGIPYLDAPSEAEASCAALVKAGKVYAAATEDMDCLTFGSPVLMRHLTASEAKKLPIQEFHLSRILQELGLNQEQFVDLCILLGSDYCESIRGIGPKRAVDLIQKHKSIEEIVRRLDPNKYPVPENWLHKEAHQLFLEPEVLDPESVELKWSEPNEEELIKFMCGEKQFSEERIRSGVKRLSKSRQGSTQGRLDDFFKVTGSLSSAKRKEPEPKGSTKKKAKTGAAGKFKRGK
Sequence of DNA polymerase III PolC-type (Bacillus subtilis (strain 168)) (P13267 whole entry, looked up): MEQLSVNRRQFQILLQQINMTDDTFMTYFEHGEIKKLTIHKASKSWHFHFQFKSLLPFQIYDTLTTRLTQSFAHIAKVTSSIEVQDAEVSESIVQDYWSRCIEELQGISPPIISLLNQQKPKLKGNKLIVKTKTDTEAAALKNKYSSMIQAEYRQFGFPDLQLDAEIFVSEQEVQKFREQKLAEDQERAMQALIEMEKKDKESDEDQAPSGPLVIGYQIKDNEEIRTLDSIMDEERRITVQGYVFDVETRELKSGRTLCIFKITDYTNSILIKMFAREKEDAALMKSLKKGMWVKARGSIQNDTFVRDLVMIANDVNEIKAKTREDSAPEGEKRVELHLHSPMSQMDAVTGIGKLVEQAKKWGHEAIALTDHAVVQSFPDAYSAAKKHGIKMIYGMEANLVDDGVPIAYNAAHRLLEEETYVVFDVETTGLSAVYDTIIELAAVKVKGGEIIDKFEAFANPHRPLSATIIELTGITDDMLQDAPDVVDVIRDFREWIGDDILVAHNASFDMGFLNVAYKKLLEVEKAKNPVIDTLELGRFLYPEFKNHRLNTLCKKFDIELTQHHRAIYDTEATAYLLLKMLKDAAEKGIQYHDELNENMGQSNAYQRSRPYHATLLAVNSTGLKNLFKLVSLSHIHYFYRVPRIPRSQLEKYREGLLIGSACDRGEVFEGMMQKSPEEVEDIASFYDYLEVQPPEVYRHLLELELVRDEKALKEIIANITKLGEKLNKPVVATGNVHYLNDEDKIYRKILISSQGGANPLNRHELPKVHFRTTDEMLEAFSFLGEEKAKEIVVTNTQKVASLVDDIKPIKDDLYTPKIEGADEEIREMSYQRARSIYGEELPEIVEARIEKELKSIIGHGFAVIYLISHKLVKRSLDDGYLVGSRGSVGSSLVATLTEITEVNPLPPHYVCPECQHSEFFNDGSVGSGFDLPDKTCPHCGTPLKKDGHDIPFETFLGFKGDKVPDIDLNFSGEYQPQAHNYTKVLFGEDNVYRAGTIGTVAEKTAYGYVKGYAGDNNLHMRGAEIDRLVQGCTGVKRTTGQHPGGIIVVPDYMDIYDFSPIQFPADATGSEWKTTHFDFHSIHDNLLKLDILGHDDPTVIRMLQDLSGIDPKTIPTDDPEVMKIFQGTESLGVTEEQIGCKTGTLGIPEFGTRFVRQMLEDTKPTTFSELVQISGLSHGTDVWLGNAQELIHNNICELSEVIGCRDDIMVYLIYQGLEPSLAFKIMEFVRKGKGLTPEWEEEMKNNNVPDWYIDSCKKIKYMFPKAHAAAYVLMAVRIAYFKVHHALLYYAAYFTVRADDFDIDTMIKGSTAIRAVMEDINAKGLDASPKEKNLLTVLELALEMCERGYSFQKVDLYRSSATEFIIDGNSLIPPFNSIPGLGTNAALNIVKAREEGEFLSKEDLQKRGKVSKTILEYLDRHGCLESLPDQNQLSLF
Sequence of Thioredoxin reductase 1, cytoplasmic (Rattus norvegicus) (O89049 whole entry, looked up): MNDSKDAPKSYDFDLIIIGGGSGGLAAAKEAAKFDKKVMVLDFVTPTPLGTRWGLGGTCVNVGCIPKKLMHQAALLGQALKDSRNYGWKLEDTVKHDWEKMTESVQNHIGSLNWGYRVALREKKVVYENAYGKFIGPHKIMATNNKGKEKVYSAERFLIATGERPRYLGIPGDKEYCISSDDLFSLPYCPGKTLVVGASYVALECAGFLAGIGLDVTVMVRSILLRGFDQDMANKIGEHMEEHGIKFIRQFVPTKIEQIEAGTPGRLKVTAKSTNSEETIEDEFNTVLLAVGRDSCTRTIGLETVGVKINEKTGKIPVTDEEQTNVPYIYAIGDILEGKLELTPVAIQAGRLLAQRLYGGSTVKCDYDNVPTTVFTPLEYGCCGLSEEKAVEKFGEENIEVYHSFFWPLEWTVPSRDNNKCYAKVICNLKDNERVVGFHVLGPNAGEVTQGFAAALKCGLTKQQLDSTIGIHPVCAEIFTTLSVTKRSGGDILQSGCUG
Sequence of Beta-2 adrenergic receptor (Homo sapiens) (P07550 whole entry, looked up): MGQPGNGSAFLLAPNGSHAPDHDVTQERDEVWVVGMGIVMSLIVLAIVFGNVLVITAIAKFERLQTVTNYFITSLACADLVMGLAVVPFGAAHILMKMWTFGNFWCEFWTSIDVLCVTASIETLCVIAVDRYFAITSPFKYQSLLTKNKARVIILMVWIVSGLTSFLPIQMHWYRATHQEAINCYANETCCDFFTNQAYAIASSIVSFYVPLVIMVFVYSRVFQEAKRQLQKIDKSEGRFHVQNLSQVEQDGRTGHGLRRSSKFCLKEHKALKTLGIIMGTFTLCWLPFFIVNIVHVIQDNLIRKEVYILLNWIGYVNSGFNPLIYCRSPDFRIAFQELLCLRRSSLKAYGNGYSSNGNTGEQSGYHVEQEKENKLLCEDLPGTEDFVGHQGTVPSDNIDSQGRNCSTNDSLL
Sequence of M-phase phosphoprotein 8 (Homo sapiens) (Q99549 whole entry, looked up): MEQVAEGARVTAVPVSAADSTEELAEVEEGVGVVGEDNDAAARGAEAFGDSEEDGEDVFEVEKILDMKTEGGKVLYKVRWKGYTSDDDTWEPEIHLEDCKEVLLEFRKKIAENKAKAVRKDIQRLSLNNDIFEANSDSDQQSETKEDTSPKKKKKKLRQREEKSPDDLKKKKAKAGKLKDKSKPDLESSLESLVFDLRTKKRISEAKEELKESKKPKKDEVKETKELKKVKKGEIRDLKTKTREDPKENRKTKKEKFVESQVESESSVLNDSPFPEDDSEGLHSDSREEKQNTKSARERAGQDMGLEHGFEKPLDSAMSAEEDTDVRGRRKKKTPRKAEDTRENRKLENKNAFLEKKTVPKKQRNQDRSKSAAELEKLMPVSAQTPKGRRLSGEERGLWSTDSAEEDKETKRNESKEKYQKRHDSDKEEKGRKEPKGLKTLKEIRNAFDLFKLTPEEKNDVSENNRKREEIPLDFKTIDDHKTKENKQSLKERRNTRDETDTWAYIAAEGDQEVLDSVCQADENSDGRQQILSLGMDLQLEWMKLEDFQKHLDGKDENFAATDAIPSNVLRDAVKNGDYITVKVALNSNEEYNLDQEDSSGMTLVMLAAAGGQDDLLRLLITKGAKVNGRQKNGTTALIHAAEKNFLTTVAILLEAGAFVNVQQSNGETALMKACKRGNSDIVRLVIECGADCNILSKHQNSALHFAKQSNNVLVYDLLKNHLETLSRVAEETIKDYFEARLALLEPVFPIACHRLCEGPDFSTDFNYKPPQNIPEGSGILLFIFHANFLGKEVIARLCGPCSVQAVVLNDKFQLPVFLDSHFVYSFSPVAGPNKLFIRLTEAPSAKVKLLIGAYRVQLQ
Sequence of Chromobox protein homolog 1 (Homo sapiens) (P83916 whole entry, looked up): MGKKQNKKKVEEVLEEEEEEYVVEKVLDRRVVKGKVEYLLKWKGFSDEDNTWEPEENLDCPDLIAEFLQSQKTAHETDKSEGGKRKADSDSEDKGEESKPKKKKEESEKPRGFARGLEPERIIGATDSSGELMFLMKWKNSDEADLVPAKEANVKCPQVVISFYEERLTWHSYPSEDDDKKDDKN
Sequence of Ubiquitin carboxyl-terminal hydrolase 2 (Homo sapiens) (O75604 whole entry, looked up): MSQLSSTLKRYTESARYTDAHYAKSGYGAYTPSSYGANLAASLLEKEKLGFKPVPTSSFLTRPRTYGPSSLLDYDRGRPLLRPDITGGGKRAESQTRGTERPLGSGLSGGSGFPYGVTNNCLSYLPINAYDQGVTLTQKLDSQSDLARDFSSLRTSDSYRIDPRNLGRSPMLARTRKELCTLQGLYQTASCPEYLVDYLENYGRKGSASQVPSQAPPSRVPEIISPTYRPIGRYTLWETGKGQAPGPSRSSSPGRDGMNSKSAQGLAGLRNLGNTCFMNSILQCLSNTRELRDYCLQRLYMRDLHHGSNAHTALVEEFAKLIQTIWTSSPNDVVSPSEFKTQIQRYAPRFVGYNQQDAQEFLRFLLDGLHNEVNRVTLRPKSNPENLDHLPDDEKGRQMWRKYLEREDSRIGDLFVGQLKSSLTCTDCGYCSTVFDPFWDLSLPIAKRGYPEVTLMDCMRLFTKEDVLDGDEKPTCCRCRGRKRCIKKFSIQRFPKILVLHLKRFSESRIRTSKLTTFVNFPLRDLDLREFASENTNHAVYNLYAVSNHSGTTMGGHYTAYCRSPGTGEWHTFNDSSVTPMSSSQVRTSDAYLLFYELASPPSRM

As for `NC[C@H]1O[C@@H](n2cnc3c(N)ncnc32)[C@H](O)[C@@H]1O`, the molecule was classed as inactive in experiment [1] and in [7]. Also, the Potency entry in [2], in experiment [3], in experiment [4], in [5], in experiment [6] and in experiment [8] was “inactive” each time. For the same molecule, the Potency entry in experiment [9], in experiment [10], in [11], in experiment [12] and in [13] was “inactive” each time.
For `CN1CCc2ccccc2Cc2[nH]c3ccccc3c2CC1`, the result in experiment [1], in experiment [14], in experiment [15] and in experiment [7] was inactive. In addition, the Potency result in experiment [2], in experiment [3], in experiment [5], in [6], in [9] and in experiment [11] was “inactive” each time. For the same molecule, the Potency in experiment [12] was 50.1 µM (active) and inactive.
`COc1cc(OC)c(/C=C2/C(=O)Nc3ccccc32)c(OC)c1`: the outcome in experiment [1] and in [7] was inactive. Moreover, the Potency entry in [2], in [3], in experiment [4], in experiment [5], in experiment [6] and in [16] was “inactive” in each case. For the same molecule, the Potency entry in [17], in experiment [9], in [10] and in [11] was “inactive” in each case.
Take `O=C(c1ccc(OCCCc2cnc[nH]2)cc1)C1CC1`: the result in experiment [1], in experiment [15] and in [7] was inactive. Moreover, the Potency result in [2], in experiment [3], in experiment [4], in [5], in [6] and in [9] was “inactive” each time. For the same molecule, the Potency entry in experiment [10], in experiment [11] and in experiment [12] was “inactive” in each case.
On to `CCCCCCCCCCCCCCCCCC(=O)OC(CC(=O)O)C[N+](C)(C)C` (stereo unspecified), for which the call in [1] and in [7] was inactive. The Potency result in experiment [2], in [3], in experiment [4], in [5], in [6] and in experiment [9] was “inactive” throughout. Moreover, the Potency result in [10], in experiment [11], in experiment [12] and in experiment [13] was “inactive” in each case.
As to `CSc1ccccc1N1CCN(CCCCCC(=O)NC2CCCc3ccccc32)CC1` (stereo unspecified), the outcome in [1] and in [7] was inactive. Moreover, the Potency result in experiment [2], in experiment [5], in [6], in [8], in [9] and in [11] was “inactive” throughout. The Potency result in experiment [12] was “inactive”. Further, the Potency in experiment [4] is 11.7 µM (active); in experiment [13], 50.1 µM (active).
For `CCCCCCCCc1ccc(-c2ccc(C(=O)O)cc2)cc1`, the result in experiment [1], in [14] and in experiment [7] was inactive. Moreover, the Potency result in experiment [2], in experiment [3], in experiment [5], in [6], in [8] and in experiment [9] was “inactive” in each case. The Potency entry in experiment [10], in [11], in experiment [12] and in experiment [13] was “inactive” each time.
In the case of `C=CC(C)=C[C@@]1(C)SC(=O)C(C)=C1O`, the call in experiment [1], in experiment [15] and in experiment [7] was inactive. Further, the Potency entry in experiment [2], in [3], in [4], in experiment [5], in experiment [6] and in experiment [9] was “inactive” throughout. For the same molecule, the Potency result in experiment [10], in experiment [11] and in [12] was “inactive” throughout.
